# Test results reported in PubChem BioAssay.
# Calls of active or inactive are those of the source. Unless noted, no rule for the calls is given here.
# Key:
# [1] = test system: XIP peptide (Xip251-270) binding; test: small-molecule binders of XIP peptide, primary screen, biochemical, small-molecule microarray, fluorescence 635/667 nm, 0.1 µg/mL protein (AID 1182); conditions: fluorescent protein binding, 635 nm, higher = more signal, called active from +8 up or from −8 down
# XIP peptide (Xip251-270) = test: small-molecule binders of XIP peptide, primary screen, biochemical, small-molecule microarray, fluorescence 635/667 nm, 0.5 µg/mL protein (AID 1183); conditions: small-molecule microarray binding, fluorescence 635 nm; higher = more signal
# [2] = Plasmodium falciparum growth inhibition, primary screen, strain 3D7, DAPI fluorescence, 100 nL (AID 1184);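 also: parasites grown inside human red blood cells in medium with human serum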; conditions: P. falciparum 3D7 growth, 3 d, higher = more signal
# [3] = biological target: Homeobox protein Hox-A13 (Mus musculus) (UniProt Q62424); test: inhibitors of HoxA13-DNA binding, primary screen, biochemical, fluorescence polarization, labeled oligonucleotide (AID 1185); conditions: 15 min, higher = more signal, called active from +8 up or from −8 down
# Sequence of Homeobox protein Hox-A13 (Mus musculus) (Q62424 whole entry, looked up): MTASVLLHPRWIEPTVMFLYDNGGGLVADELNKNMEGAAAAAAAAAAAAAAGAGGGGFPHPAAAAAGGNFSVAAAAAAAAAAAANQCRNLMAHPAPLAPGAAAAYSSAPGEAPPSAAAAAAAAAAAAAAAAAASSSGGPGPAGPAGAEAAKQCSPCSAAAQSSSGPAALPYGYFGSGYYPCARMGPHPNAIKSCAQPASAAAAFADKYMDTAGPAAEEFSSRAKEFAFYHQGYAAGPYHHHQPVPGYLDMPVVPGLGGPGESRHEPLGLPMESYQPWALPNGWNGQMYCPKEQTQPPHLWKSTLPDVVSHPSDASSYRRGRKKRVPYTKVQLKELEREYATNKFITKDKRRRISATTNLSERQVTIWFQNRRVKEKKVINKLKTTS
# [4] = inhibitors of hydroxyurea-induced Chk1 phosphorylation, primary screen, imaging, HeLa, phospho-Chk1 antibody, percent positive cells (AID 1186); conditions: hydroxyurea-induced phospho-Chk1 immunofluorescence imaging, higher = more signal
# [5] = inhibitors of hydroxyurea-induced Chk1 phosphorylation, primary screen, imaging, HeLa, phospho-Chk1 nuclear intensity (AID 1187); conditions: hydroxyurea-induced phospho-Chk1 immunofluorescence imaging, higher = more signal
Structure (SMILES),composite z-score [1],composite z-score (XIP peptide (Xip251-270)),z-score [2],z-score [3],z-score [4],z-score [5]
CCOc1ccc(N2C(=O)CSC2c2cccc([N+](=O)[O-])c2)cc1 (stereo unspecified),0.115 (inactive),0.193,0.268,-0.0449 (inactive),-0.139 (inactive),-0.0398 (inactive)
O=C1C[C@@](C(=O)NCc2ccccc2)(c2ccc([N+](=O)[O-])cc2)[C@@H](c2ccc(CO)cc2)N1CC12CC3CC(CC(C3)C1)C2,1.9 (inactive),0.733,-0.83,-2.75 (inactive),-0.714 (inactive),-0.762 (inactive)
CC(C)CCC[C@@H](C)[C@H]1CC[C@@]2(C)C3=C(CC[C@]12C)[C@@]1(C)CC[C@H](OC(=O)c2ccc(C(F)(F)F)nc2)C(C)(C)C1CC3 (stereo partly specified),0.106 (inactive),-0.176,-0.145,-1.23 (inactive),-0.887 (inactive),-0.365 (inactive)
C=CCC(OC(C)=O)[C@@H]1[C@@H](N(Cc2ccc(-c3cccc(C(F)(F)F)c3)o2)C(=O)c2cccc3ccccc23)c2cc(OCCCO)ccc2N1C(=O)Cc1ccc2ccccc2c1 (stereo partly specified),-0.16 (inactive),0.0499,-1.78,-3.09 (inactive),0.233 (inactive),0.504 (inactive)
CC1CC/C=C\[C@H]2OC34C=CCN(Cc5ccccc5)C(=O)[C@H]3N(C(C)CO)C(=O)[C@@H]4C2C(=O)O1 (stereo partly specified),-0.49 (inactive),0.0057,-0.562,-5.87 (inactive),-0.682 (inactive),-0.602 (inactive)
COCCOC(=O)N1C(=O)[C@@]2(c3cc(C#CCCO)ccc31)[C@H](c1ccc(OCCO)cc1)N1[C@H](c3ccccc3)[C@H](c3ccccc3)OC(=O)[C@H]1[C@@H]2C(N)=O,0.464 (inactive),0.779,-0.222,-1.33 (inactive),-0.0438 (inactive),0.51 (inactive)
COc1ccc(C(O)C2C=CC3C(=O)N(C)C(=O)C3N2NC(=O)OC(C)(C)C)c2ccccc12 (stereo unspecified),0.661 (inactive),0.744,-0.526,-4.22 (inactive),0.667 (inactive),0.704 (inactive)
C#CCN1[C@@H](Cc2ccc(O)cc2)C(=O)O[C@H](Cc2ccccc2)[C@@H]1/C=C/C1CC1,-0.111 (inactive),0.0549,0.32,-5.26 (inactive),-0.473 (inactive),-0.542 (inactive)
O=C1O[C@@H](c2ccccc2)[C@@H](c2ccccc2)N2[C@@H](c3ccc(OCCO)cc3)[C@]3(C(=O)Nc4ccc(C#CCCO)cc43)[C@@H](C(=O)NC[C@H](O)c3ccccc3)[C@H]12,0.0796 (inactive),0.822,-0.271,-3.67 (inactive),-0.174 (inactive),-0.317 (inactive)
CC(C)N1CC=CC23O[C@@H]4C=CCOC(=O)[C@@H]4[C@H]2C(=O)N(CCCCCO)[C@@H]3C1=O (stereo partly specified),0.334 (inactive),0.729,-0.758,-3.4 (inactive),0.0031 (inactive),-0.0755 (inactive)
COCCOC(=O)N1C(=O)[C@@]2(c3cc(C#CCCO)ccc31)[C@H](c1ccc(O)cc1)N1[C@H](c3ccccc3)[C@H](c3ccccc3)OC(=O)[C@H]1[C@@H]2C(=O)N1CCN(c2ncccn2)CC1,0.729 (inactive),0.831,-1.13,-2.37 (inactive),-0.264 (inactive),-0.0303 (inactive)
O=C1C2C=CC(C(O)C=Cc3ccc([N+](=O)[O-])cc3)N(n3cnnc3)C2C(=O)N1Cc1ccccc1 (stereo unspecified),1.01 (inactive),0.856,-0.0257,-3.97 (inactive),-0.253 (inactive),-0.32 (inactive)
CC(CO)N1C(=O)[C@@H]2C3C(=O)OCCC/C=C\[C@H]3OC23C=CCN(CCN2CCOCC2)C(=O)[C@@H]13 (stereo partly specified),-0.134 (inactive),-0.0838,0.339,-4.25 (inactive),-0.957 (inactive),-1.88 (inactive)
CN(C)CCCCNC(=O)[C@@H]1C[C@@H]2C(=O)N[C@@H](CCCCN)C(=O)N2[C@@H]1c1ccc(O)cc1,1.09 (inactive),0.881,-1.8,1.46 (inactive),0.128 (inactive),-0.115 (inactive)
CS(=O)(=O)CCOC(=O)C1=CC(CCCO)=CC(C2CC2)N(Cc2cc3c(cc2Br)OCO3)C=C1C(=O)OCCS(C)(=O)=O (stereo unspecified),0.389 (inactive),-0.111,-2.58,-5.51 (inactive),-1.19 (inactive),-0.295 (inactive)
O=C(O)[C@H](Cc1ccccc1)n1cc(-c2ccccc2)nn1,-0.152 (inactive),0.297,0.0447,-1.17 (inactive),0.425 (inactive),-0.0072 (inactive)
COc1ccccc1CN1C(=O)c2ccccc2[C@@]2(Cc3ccccc3N(CCCN(C)C)C2=O)[C@@H]1c1ccc(CO)cc1,0.0228 (inactive),0.216,-1.3,1.78 (inactive),-0.481 (inactive),-0.454 (inactive)
COC(=O)[C@@]1(Cc2ccccc2)[C@H]2c3cc(C(=O)N4CCCC4)n(Cc4c(CO)[nH]cc(C)c4=O)c3C[C@H]2CN1C(=O)c1ccccc1,-0.528 (inactive),0.704,-1.46,-5.81 (inactive),0.754 (inactive),0.672 (inactive)

Structure (SMILES),composite z-score [1],composite z-score (XIP peptide (Xip251-270)),z-score [2],z-score [3],z-score [4],z-score [5]
C=CC[C@@]1(C(=O)N2CCCCC2)N=C(c2ccc(OCCCO)cc2)O[C@@H]1c1ccccc1N=[N+]=[N-],0.195 (inactive),0.602,-1.94,-2.64 (inactive),-0.679 (inactive),-0.667 (inactive)
COCCCNC(=O)[C@@]1(Sc2ccc(C)cc2)CC(=O)N(Cc2ccccc2Cl)[C@@H]1c1ccc(CO)cc1,0.906 (inactive),0.887,-1.63,-2.28 (inactive),-0.63 (inactive),-1.1 (inactive)
COc1ccc(C(O)C2C=CC3C(=O)N(C)C(=O)C3N2N(c2ccccc2)c2ccccc2)c2ccccc12 (stereo unspecified),0.742 (inactive),0.763,0.889,-2.84 (inactive),0.436 (inactive),0.15 (inactive)
C=CCN1C(=O)[C@]2(O[C@H](CCO)[C@@H]([Si](C)(C)c3ccc(OC)cc3)[C@@H]2C)c2cc(N(C=O)c3ccccc3)ccc21,1.94 (inactive),0.749,-2.52,-3.67 (inactive),-1.11 (inactive),-0.984 (inactive)
COc1ccc([Si](C)(C)[C@H]2[C@H](CCO)O[C@@]3(C(=O)N(Cc4ccccc4)c4ccc(N5CCCCC5=O)cc43)[C@@H]2C)cc1,0.391 (inactive),0.686,-1.67,-5.2 (inactive),-1.39 (inactive),-0.713 (inactive)
COCCOC(=O)N1C(=O)[C@@]2(c3ccccc31)[C@H](C(=O)N1CCCCCCC1)[C@H]1C(=O)O[C@H](c3ccccc3)[C@H](c3ccccc3)N1[C@@H]2c1ccc(OCCO)cc1,6.55 (inactive),0.992,-2.03,-15.8 (active),-0.261 (inactive),-0.268 (inactive)
COC(=O)[C@]1(CCC(=O)OC(C)(C)C)N=C(c2ccc(OCCCO)cc2)O[C@@H]1c1ccccc1,1.87 (inactive),0.761,-2.31,-4.4 (inactive),-0.621 (inactive),-0.545 (inactive)
CC(C)NC(=O)[C@@]1(Cc2ccccc2I)c2ccccc2C(=O)N(Cc2ccccc2Cl)[C@H]1c1ccc(CO)cc1,0.705 (inactive),0.615,0.0173,-3.93 (inactive),-0.0537 (inactive),0.1 (inactive)
CC[C@@H]1C=C(C(=O)O)[C@H](c2cccc3ccccc23)N1S(=O)(=O)c1ccc(C)cc1,0.406 (inactive),0.437,-0.509,-1.85 (inactive),-1.25 (inactive),-1.44 (inactive)
COc1cc2c(cc1O)C(c1cccs1)N(Cc1ccc([N+](=O)[O-])o1)CC2 (stereo unspecified),0.243 (inactive),0.947,-0.316,-6.24 (inactive),-0.334 (inactive),-0.445 (inactive)
CCCCC(=C=CC[C@@H](O)c1cccc(OCCO)c1)C[C@@H](O)c1ccccn1,1.26 (inactive),0.75,-0.12,-5.42 (inactive),-0.0346 (inactive),0.159 (inactive)
CN1C(=O)C2C=CC(C(O)C=Cc3ccc([N+](=O)[O-])cc3)N(Nc3ccccc3)C2C1=O (stereo unspecified),0.113 (inactive),0.612,0.431,-5.37 (inactive),0.0831 (inactive),-0.733 (inactive)
NCCCCCCNC(=O)[C@H]1C[C@H]2C(=O)N[C@@H](Cc3ccccc3)C(=O)N2[C@H]1c1cccc(OCCO)c1,1.16 (inactive),0.834,-0.516,-3.36 (inactive),-0.182 (inactive),-0.25 (inactive)
O=C(CS)NCCCCCNC(=O)[C@@H]1C[C@@H]2C(=O)NCC(=O)N2[C@@H]1c1ccc(O)cc1,0.366 (inactive),0.352,-1.16,-1.43 (inactive),0.258 (inactive),0.425 (inactive)
C=C(CCCC)/C(=C/C[C@H](OC(C)=O)c1ccc(OCCO)cc1)c1cnc2ccccc2c1,0.578 (inactive),0.741,-2.93,-4.14 (inactive),0.212 (inactive),-0.34 (inactive)
COc1ccc(C(=O)Nc2cccc(CN3C(=O)[C@]4(O[C@H](CCn5cc(CCO)nn5)[C@@H]([Si](C)(C)c5ccc(OC)cc5)[C@@H]4C)c4ccccc43)c2)cc1,-0.16 (inactive),0.249,-2.72,-4.83 (inactive),-0.745 (inactive),-2.04 (inactive)
CC(C)(C)OC(=O)CC[C@@]1(C(=O)N2CCCCC2)N=C(c2ccc(OCCCO)cc2)O[C@@H]1c1ccccc1,0.671 (inactive),0.267,-2.03,-5.06 (inactive),-0.102 (inactive),-0.0985 (inactive)
C=C(CCCC)/C(=C/C[C@H](OC(C)=O)c1ccccc1OCCO)c1cnc2ccccc2c1,2.68 (inactive),0.657,-2.52,-5.13 (inactive),0.444 (inactive),0.328 (inactive)
